Reference: PubChem BioAssay (NCI)
About 83,000 compounds went through this panel and 20% of them were active in at least one assay; those are over-represented in the sample as a whole.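 How to read the values: 0–100, growth inhibition (40 = 60% inhibited); 0, no net growth; -100 to 0, cell death (-40 = 40% of starting cells died; -100 = all dead).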 Unmarked numbers belong to inactive results. Active and inactive are the calls of the source. The calls were made as follows: active = growth percent below 10; inactive = the rest.

What follows are compounds tested on HL-60(TB) leukemia (assay: NCI-60 one-dose screen, 48 h (100 = growth as untreated, 0 = no growth, -100 = all killed)). Settings: 10 µM unless noted.

Q: Which growth does the source give for `O=C1Nc2ccc(Br)cc2/C1=N\c1nnc(-c2ccc(Cl)cc2)o1` here?
A: 11.1%

Q: `COc1cc2c(cc1OC)C(Sc1ccc(F)cc1)c1c(nc(N)c(C#N)c1N)O2` (centres undefined) was tested. Which growth did it give?
A: -14.2% (active)

Q: For `COc1cccc(-c2nn(-c3ccccc3)cc2-c2ccnc(N3CCN(C(=O)c4ccccc4)CC3)c2)c1`, which growth is on record?
A: 34.8%

Q: For `O=C(CSc1nnc(-c2ccc(Cl)cc2)n1-c1ccccc1)Nc1ccc(Br)cc1`, which growth is on record?
A: 81.4%
